Data taken from the supplement of paper PMC4709259.
Counter-ions that a name gives are not always drawn. ± gives the standard deviation.

Columns and labels:
Jurkat [1] = experiment: mean cell size (FSC-A) relative to DMSO control (fraction of control); higher = larger cells; conditions: 48 h
In short: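 Jurkat cells seeded at 600 cells/µl were incubated 1 h, then exposed for 48h to the Enzo Screen-Well FDA Approved Drug Library v2.0 at 25µM in 0.9% (v/v) final DMSO. Drugs that cut counts below 20% of controls were diluted 10-fold and retested, down to 25nM. Cell count and mean cell size (forward scatter area) were read on an Accuri C6 flow cytometer, relative to solvent-only controls. Plates held 6-12 controls; values are means of 3 biological replicates.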

Jurkat [2] = experiment: cell count relative to DMSO control (fraction of control); higher = more cells (less growth inhibition); conditions: 48 h

| SMILES | mean cell size (Jurkat [1]) | cell count (Jurkat [2]) |
| --- | --- | --- |
| CC(C)NCC(O)COc1cccc2ccccc12 (centres undefined) [Propranolol·HCl] (concentration: 25 µM) | 1.04 ± 0.061 | 0.633 ± 0.015 |
| CC(=O)OC[C@H]1O[C@@H]([S-])[C@H](OC(C)=O)[C@@H](OC(C)=O)[C@@H]1OC(C)=O.CCP(CC)CC.[Au+] [Auranofin] (concentration: 250 nM) | 0.9833 ± 0.0086 | 0.762 ± 0.058 |
| CC1(C)S[C@@H]2[C@H](NC(=O)[C@H](N)c3ccc(O)cc3)C(=O)N2[C@H]1C(=O)O [Amoxicillin] (concentration: 25 µM) | 0.988 ± 0.012 | 0.866 ± 0.063 |
| NNCCc1ccccc1 [Phenelzine Sulfate] (concentration: 25 µM) | 0.942 ± 0.015 | 0.882 ± 0.12 |
| OC[C@@H](O)[C@@H](O)[C@H](O)[C@H](O)CO [Mannitol] (concentration: 25 µM) | 0.947 ± 0.041 | 0.977 ± 0.097 |
| NC[C@H]1CC[C@H](C(=O)O)CC1 [Tranexamic Acid] (concentration: 25 µM) | 0.961 ± 0.051 | 0.542 ± 0.14 |
| CCS(=O)(=O)CCn1c([N+](=O)[O-])cnc1C [Tinidazole] (concentration: 25 µM) | 0.992 ± 0.049 | 0.528 ± 0.018 |
| CC(C)NCC(O)COc1ccc(COCCOC(C)C)cc1 (centres undefined) [Bisoprolol Fumarate] (concentration: 25 µM) | 0.964 ± 0.046 | 0.732 ± 0.035 |
| CN(C)CCC(c1ccc(Br)cc1)c1ccccn1 (centres undefined) [Brompheniramine Maleate] (concentration: 25 µM) | 0.946 ± 0.034 | 1 ± 0.14 |
| C=C(CC)C(=O)c1ccc(OCC(=O)O)c(Cl)c1Cl [Ethacrynic Acid] (concentration: 25 µM) | 0.924 ± 0.015 | 0.453 ± 0.058 |
| CC1=C(C/C=C(\C)CCC[C@H](C)CCC[C@H](C)CCCC(C)C)C(=O)c2ccccc2C1=O [Phytonadione] (concentration: 25 µM) | 0.986 ± 0.024 | 0.886 ± 0.1 |
| CCc1cccc2c3c([nH]c12)C(CC)(CC(=O)O)OCC3 (centres undefined) [Etodolac] (concentration: 25 µM) | 1.08 ± 0.042 | 0.947 ± 0.018 |
| O=C(c1ccc(OCCN2CCCCC2)cc1)c1c(-c2ccc(O)cc2)sc2cc(O)ccc12 [Raloxifene·HCl] (concentration: 25 µM) | 0.891 ± 0.016 | 0.675 ± 0.044 |
| CC1=C(/C=C/C(C)=C/C=C/C(C)=C\C(=O)O)C(C)(C)CCC1 [Isotretinoin (13-Cis-Retinoic Acid)] (concentration: 25 µM) | 0.864 ± 0.03 | 1.02 ± 0.11 |
| CC(=O)N[C@@H](CS)C(=O)O [Acetylcysteine] (concentration: 25 µM) | 1.02 ± 0.059 | 0.772 ± 0.059 |
| Nc1c2c(nc3ccccc13)CCCC2 [Tacrine·HCl] (concentration: 25 µM) | 0.9808 ± 0.0065 | 0.854 ± 0.017 |
| CN(C)c1cc(NC(=O)CNC(C)(C)C)c(O)c2c1C[C@H]1C[C@H]3[C@H](N(C)C)C(=O)C(C(N)=O)=C(O)[C@@]3(O)C(=O)C1=C2O [Tigecycline] (concentration: 25 µM) | 1.01 ± 0.051 | 0.784 ± 0.06 |
| NCCCC(O)(P(=O)(O)O)P(=O)(O)O [Alendronate·Na Trihydrate] (concentration: 25 µM) | 0.927 ± 0.043 | 0.282 ± 0.11 |
| CC(C)(C)NC(=O)[C@@H]1CN(Cc2cccnc2)CCN1C[C@@H](O)C[C@@H](Cc1ccccc1)C(=O)N[C@H]1c2ccccc2C[C@H]1O [Indinavir] (concentration: 25 µM) | 0.93 ± 0.056 | 0.539 ± 0.068 |
| Cc1cccc(CN2CCN(C(c3ccccc3)c3ccc(Cl)cc3)CC2)c1 (centres undefined) [Meclizine Dihydrochloride] (concentration: 25 µM) | 0.965 ± 0.024 | 0.703 ± 0.088 |
| CCOC(=O)c1ccc(C#Cc2ccc3c(c2)C(C)(C)CCS3)nc1 [Tazarotene] (concentration: 25 µM) | 0.894 ± 0.021 | 0.698 ± 0.18 |
| O=c1[nH]c(=O)n([C@H]2C[C@H](O)[C@@H](CO)O2)cc1F [Floxuridine] (concentration: 25 nM) | 1.06 ± 0.063 | 0.178 ± 0.096 |
| CN(C)CC/C=C1/c2ccccc2COc2ccc(CC(=O)O)cc21 [Olopatadine] (concentration: 25 µM) | 0.976 ± 0.029 | 0.929 ± 0.1 |
| CC(C)(C)NCC(O)c1ccc(O)c(CO)c1 (centres undefined) [Salbutamol Hemisulfate] (concentration: 25 µM) | 1.01 ± 0.056 | 0.916 ± 0.11 |
| C1N2CN3CN1CN(C2)C3 [Methenamine Hippurate] (concentration: 25 µM) | 1.03 ± 0.063 | 0.89 ± 0.1 |
| Nc1nc2[nH]cc(CCc3ccc(C(=O)N[C@@H](CCC(=O)O)C(=O)O)cc3)c2c(=O)[nH]1 [Pemetrexed Disodium] (concentration: 2.5 µM) | 1.4 ± 0.058 | 0.247 ± 0.028 |

| SMILES | mean cell size (Jurkat [1]) | cell count (Jurkat [2]) |
| --- | --- | --- |
| CC1CNc2c(cccc2S(=O)(=O)N[C@@H](CCCNC(=N)N)C(=O)N2CC[C@@H](C)C[C@@H]2C(=O)O)C1 (some centres undefined) [Argatroban] (concentration: 25 µM) | 0.938 ± 0.025 | 0.702 ± 0.023 |
| Cc1cc(NS(=O)(=O)c2ccc(N)cc2)no1 [Sulfamethoxazole] (concentration: 25 µM) | 0.962 ± 0.036 | 0.809 ± 0.063 |
| CC(C)C[C@H](NC(=O)[C@@H](COC(C)(C)C)NC(=O)[C@H](Cc1ccc(O)cc1)NC(=O)[C@H](CO)NC(=O)[C@H](Cc1c[nH]c2ccccc12)NC(=O)[C@H](Cc1cnc[nH]1)NC(=O)[C@@H]1CCC(=O)N1)C(=O)N[C@@H](CCCNC(=N)N)C(=O)N1CCC[C@H]1C(=O)NNC(N)=O [Goserelin Acetate] (concentration: 25 µM) | 0.953 ± 0.045 | 1.044 ± 0.003 |
| C[C@@H]1C[C@H]2[C@@H]3CCC4=CC(=O)C=C[C@]4(C)[C@@]3(F)[C@@H](O)C[C@]2(C)[C@H]1C(=O)CO [Desoximetasone] (concentration: 25 µM) | 0.949 ± 0.035 | 0.764 ± 0.02 |
| CN(C)CCCN1c2ccccc2CCc2ccc(Cl)cc21 [Clomipramine·HCl] (concentration: 25 µM) | 0.961 ± 0.035 | 0.4539 ± 0.0031 |
| NS(=O)(=O)c1cc2c(cc1Cl)NCNS2(=O)=O [Hydrochlorothiazide] (concentration: 25 µM) | 0.901 ± 0.044 | 0.411 ± 0.088 |
| COc1cc2nc(N3CCN(C(=O)c4ccco4)CC3)nc(N)c2cc1OC [Prazosin·HCl] (concentration: 2.5 µM) | 1.03 ± 0.056 | 0.484 ± 0.18 |
| CC(O)(P(=O)(O)O)P(=O)(O)O [Etidronate Disodium] (concentration: 25 µM) | 1 ± 0.052 | 0.595 ± 0.17 |
| CC(=O)Oc1ccccc1C(=O)O [Aspirin (Acetylsalicylic Acid)] (concentration: 25 µM) | 0.9355 ± 0.0074 | 0.97 ± 0.082 |
| COC(=O)C1=C(C)NC(C)=C(C(=O)OCCN(C)Cc2ccccc2)C1c1cccc([N+](=O)[O-])c1 (centres undefined) [Nicardipine·HCl] (concentration: 25 µM) | 1.01 ± 0.071 | 0.568 ± 0.034 |
| CN(C)CCC[C@@]1(c2ccc(F)cc2)OCc2cc(C#N)ccc21 [Escitalopram] (concentration: 25 µM) | 1.06 ± 0.039 | 0.382 ± 0.085 |
| CC(C)N1CCN(c2ccc(OCC3COC(Cn4cncn4)(c4ccc(Cl)cc4Cl)O3)cc2)CC1 (centres undefined) [Terconazole] (concentration: 25 µM) | 0.891 ± 0.017 | 0.299 ± 0.11 |
| CN(C)C(=N)NC(=N)N [Metformin·HCl] (concentration: 25 µM) | 0.954 ± 0.067 | 0.66 ± 0.18 |
| CC(C)NCC(O)c1cc(O)cc(O)c1 (centres undefined) [Metaproterenol Hemisulfate (Orciprenaline)] (concentration: 25 µM) | 1.1 ± 0.033 | 0.895 ± 0.04 |
| NCCCC[C@H](N[C@@H](CCc1ccccc1)C(=O)O)C(=O)N1CCC[C@H]1C(=O)O [Lisinopril·2H2O] (concentration: 25 µM) | 0.955 ± 0.022 | 0.884 ± 0.075 |
| CNC(=O)c1cnn(-c2nc(N)c3ncn([C@@H]4O[C@H](CO)[C@@H](O)[C@H]4O)c3n2)c1 [Regadenoson] (concentration: 25 µM) | 0.991 ± 0.035 | 0.883 ± 0.11 |
| Cc1cc(C)cc(OCC2CNC(=O)O2)c1 (centres undefined) [Metaxalone] (concentration: 25 µM) | 0.998 ± 0.054 | 0.853 ± 0.17 |
| COc1cc2nc(N3CCN(C(=O)C4CCCO4)CC3)nc(N)c2cc1OC (centres undefined) [Terazosin·HCl] (concentration: 25 µM) | 0.997 ± 0.047 | 0.607 ± 0.059 |
| Cc1nnc(C(C)C)n1C1C[C@H]2CC[C@@H](C1)N2CC[C@H](NC(=O)C1CCC(F)(F)CC1)c1ccccc1 (stereo in doubt) [Maraviroc] (concentration: 25 µM) | 1 ± 0.044 | 0.668 ± 0.062 |
| CCOC(=O)[C@H](CCc1ccccc1)N[C@H]1CCc2ccccc2N(CC(=O)O)C1=O [Benazepril·HCl] (concentration: 25 µM) | 0.965 ± 0.012 | 0.885 ± 0.035 |
| CCCNCC(O)COc1ccccc1C(=O)CCc1ccccc1 (centres undefined) [Propafenone·HCl] (concentration: 25 µM) | 1.06 ± 0.02 | 0.605 ± 0.13 |
| CN1CCN(C2=Nc3ccccc3Oc3ccc(Cl)cc32)CC1 [Loxapine Succinate] (concentration: 25 µM) | 0.908 ± 0.024 | 1.16 ± 0.1 |
| CN(C)CCC=C1c2ccccc2CCc2ccccc21 [Amitriptyline·HCl] (concentration: 25 µM) | 0.915 ± 0.037 | 0.798 ± 0.033 |
| Cc1cccn2c(=O)c(-c3nnn[nH]3)cnc12 [Pemirolast Potassium] (concentration: 25 µM) | 0.938 ± 0.024 | 0.756 ± 0.11 |
| O=c1[nH]cnc2c1ncn2[C@H]1CC[C@@H](CO)O1 [Didanosine] (concentration: 25 µM) | 0.9758 ± 0.0048 | 0.462 ± 0.15 |
| C[C@H]1C[C@@H]2[C@H]([C@@H](O)C[C@@]3(C)[C@H]2CC[C@]3(O)C(=O)CO)[C@@]2(C)C=CC(=O)C=C12 [Methylprednisolone] (concentration: 25 µM) | 0.908 ± 0.013 | 0.873 ± 0.025 |
